Measured values published in ChEMBL document CHEMBL3988442, “University of Dundee, Small-Polar-MMV Screening Library” (2021).
For some assays here: Measured potencies and affinities stand elsewhere.

Columns and labels:
Design in all cases: scale not given: direction of the effect not stated beside the values
[1] = molecular target: Protein translocase subunit SecA (Escherichia coli (strain K12)) (UniProt P10408); test: Assay to Identify E. coli SecA ATPase Inhibitors; format: functional; conditions: 30 µM
[2] = molecular target: T1, Ubiquitin-activating enzyme e1, putative (Leishmania donovani (strain BPK282A1)) (UniProt E9BSI1); test: Leishmania donovani Ubiquitin Activating Enzyme (LdE1); format: functional; conditions: 30 µM
T1 sequence (whole entry): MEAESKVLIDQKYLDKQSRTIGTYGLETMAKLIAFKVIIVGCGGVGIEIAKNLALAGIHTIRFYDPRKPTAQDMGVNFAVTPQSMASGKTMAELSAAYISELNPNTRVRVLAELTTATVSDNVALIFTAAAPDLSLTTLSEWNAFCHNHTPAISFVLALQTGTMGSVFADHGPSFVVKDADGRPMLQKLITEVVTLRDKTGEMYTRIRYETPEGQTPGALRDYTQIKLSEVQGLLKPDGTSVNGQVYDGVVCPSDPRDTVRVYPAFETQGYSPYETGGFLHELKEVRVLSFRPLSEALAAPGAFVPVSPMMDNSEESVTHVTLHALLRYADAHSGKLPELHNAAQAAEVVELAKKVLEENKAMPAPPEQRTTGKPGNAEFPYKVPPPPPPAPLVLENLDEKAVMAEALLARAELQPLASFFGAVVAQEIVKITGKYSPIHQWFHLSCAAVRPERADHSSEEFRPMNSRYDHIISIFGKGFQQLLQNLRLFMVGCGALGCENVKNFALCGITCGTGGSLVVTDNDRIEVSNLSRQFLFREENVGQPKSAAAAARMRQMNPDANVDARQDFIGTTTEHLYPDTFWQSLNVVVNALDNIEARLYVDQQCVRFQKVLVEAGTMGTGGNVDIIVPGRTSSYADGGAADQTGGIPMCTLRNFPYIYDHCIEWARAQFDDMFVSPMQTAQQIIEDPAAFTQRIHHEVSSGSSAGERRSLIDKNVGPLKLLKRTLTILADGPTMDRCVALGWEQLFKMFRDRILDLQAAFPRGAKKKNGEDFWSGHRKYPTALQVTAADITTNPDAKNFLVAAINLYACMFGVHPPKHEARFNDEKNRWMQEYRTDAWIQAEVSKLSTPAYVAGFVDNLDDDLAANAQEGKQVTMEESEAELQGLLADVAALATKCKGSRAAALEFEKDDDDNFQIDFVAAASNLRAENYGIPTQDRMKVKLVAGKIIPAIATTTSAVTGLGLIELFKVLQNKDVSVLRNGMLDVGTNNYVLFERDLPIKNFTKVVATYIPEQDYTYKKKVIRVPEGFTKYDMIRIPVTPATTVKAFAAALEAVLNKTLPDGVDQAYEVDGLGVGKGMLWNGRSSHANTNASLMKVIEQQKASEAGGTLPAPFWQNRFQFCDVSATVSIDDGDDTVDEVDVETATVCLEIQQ

[3] = molecular target: Sialic acid-binding Ig-like lectin 9 (Homo sapiens) (UniProt Q9Y336); test: Hs-Siglec9 ALPHAscreen SOP 20170721; conditions: 10 µM
Trypanosoma cruzi = test: Trypanosoma cruzi phosphomannomutase and mannose-1-phosphate guanylyltransferase assay; format: functional; conditions: 10 µM
[4] = molecular target: T2, Arginase-2, mitochondrial (Homo sapiens) (UniProt P78540); test: in vitro enzyme assay to detect the production of urea directly proportional to the activity of Arginase II; format: functional; conditions: 33.3 µM; further: in the data most compounds retested in dose-response had high values
T2 sequence (whole entry): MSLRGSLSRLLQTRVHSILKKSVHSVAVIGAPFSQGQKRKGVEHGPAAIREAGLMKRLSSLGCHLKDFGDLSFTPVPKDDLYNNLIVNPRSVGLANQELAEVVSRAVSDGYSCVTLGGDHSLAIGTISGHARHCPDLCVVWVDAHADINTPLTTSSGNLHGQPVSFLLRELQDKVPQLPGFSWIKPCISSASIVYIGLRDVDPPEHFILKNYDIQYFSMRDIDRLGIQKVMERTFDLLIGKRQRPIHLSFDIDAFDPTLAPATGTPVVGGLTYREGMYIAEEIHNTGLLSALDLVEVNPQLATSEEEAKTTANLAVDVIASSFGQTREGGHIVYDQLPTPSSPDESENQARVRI

[5] = molecular target: T3, Proteasome subunit beta (Trypanosoma cruzi) (UniProt O96673); test: Trypanosoma cruzi proteasome chymotrypsin-like activity (TcProtChymo) assay.; further: in the data most compounds retested in dose-response had high values; format: functional; conditions: 9.37 µM
T3 sequence (whole entry): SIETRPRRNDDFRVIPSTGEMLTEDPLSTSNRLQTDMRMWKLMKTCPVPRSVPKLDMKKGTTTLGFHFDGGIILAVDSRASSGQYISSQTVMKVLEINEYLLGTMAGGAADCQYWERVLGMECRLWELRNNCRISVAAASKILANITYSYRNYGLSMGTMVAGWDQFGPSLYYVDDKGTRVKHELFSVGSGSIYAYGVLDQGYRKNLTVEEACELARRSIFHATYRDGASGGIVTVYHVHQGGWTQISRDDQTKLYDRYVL

Homo sapiens = organism: Homo sapiens; test: To identify inhibition of the IFN signalling (Jak-Stat) pathway via expression of an eGFP reporter gene under the control of an IFN-stimulated response element (ISRE) containing MxA promoter.; format: functional; conditions: 30 µM
[6] = molecular target: T4, Tyrosyl-tRNA synthetase, putative (Trypanosoma cruzi (strain CL Brener)) (UniProt Q4DSP6); test: Trypanosoma cruzi tyrosyl tRNA synthetase (TcYRS) _High Tyrosine SOP; format: functional; conditions: 30 µM; further: in the data most compounds retested in dose-response had high values
T4 sequence (whole entry): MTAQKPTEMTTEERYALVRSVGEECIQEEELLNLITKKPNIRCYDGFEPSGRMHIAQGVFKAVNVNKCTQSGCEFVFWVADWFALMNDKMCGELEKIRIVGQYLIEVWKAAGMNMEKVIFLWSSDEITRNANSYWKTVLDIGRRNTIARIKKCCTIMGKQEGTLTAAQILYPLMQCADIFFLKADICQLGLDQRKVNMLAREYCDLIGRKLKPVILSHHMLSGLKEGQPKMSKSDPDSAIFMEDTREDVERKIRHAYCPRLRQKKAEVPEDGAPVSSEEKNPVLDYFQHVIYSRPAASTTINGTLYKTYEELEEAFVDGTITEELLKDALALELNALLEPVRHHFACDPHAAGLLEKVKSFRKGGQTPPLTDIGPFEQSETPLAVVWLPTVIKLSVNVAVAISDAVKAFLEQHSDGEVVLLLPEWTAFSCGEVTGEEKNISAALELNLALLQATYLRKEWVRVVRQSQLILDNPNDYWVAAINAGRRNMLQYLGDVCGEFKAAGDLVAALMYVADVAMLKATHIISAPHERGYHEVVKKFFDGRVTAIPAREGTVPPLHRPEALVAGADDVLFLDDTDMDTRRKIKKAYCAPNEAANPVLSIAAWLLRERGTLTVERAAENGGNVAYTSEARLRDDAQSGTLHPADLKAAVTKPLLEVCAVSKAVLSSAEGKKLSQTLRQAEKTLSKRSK

[7] = molecular target: T4, Tyrosyl-tRNA synthetase, putative (Trypanosoma cruzi (strain CL Brener)); test: Trypanosoma cruzi tyrosyl tRNA synthetase (TcYRS) SOP; format: functional; conditions: 30 µM
[8] = molecular target: Chromo domain-containing protein 1 (Saccharomyces cerevisiae (strain ATCC 204508 / S288c) (Baker's yeast)) (UniProt P32657); test: ScCHD-1 Enzyme Inhibition Assay; format: functional; conditions: 30 µM; further: in the data most compounds retested in dose-response had high values
Sequence of Chromo domain-containing protein 1 (Saccharomyces cerevisiae (strain ATCC 204508 / S288c) (Baker's yeast)) (P32657 whole entry, the tested form may be a part): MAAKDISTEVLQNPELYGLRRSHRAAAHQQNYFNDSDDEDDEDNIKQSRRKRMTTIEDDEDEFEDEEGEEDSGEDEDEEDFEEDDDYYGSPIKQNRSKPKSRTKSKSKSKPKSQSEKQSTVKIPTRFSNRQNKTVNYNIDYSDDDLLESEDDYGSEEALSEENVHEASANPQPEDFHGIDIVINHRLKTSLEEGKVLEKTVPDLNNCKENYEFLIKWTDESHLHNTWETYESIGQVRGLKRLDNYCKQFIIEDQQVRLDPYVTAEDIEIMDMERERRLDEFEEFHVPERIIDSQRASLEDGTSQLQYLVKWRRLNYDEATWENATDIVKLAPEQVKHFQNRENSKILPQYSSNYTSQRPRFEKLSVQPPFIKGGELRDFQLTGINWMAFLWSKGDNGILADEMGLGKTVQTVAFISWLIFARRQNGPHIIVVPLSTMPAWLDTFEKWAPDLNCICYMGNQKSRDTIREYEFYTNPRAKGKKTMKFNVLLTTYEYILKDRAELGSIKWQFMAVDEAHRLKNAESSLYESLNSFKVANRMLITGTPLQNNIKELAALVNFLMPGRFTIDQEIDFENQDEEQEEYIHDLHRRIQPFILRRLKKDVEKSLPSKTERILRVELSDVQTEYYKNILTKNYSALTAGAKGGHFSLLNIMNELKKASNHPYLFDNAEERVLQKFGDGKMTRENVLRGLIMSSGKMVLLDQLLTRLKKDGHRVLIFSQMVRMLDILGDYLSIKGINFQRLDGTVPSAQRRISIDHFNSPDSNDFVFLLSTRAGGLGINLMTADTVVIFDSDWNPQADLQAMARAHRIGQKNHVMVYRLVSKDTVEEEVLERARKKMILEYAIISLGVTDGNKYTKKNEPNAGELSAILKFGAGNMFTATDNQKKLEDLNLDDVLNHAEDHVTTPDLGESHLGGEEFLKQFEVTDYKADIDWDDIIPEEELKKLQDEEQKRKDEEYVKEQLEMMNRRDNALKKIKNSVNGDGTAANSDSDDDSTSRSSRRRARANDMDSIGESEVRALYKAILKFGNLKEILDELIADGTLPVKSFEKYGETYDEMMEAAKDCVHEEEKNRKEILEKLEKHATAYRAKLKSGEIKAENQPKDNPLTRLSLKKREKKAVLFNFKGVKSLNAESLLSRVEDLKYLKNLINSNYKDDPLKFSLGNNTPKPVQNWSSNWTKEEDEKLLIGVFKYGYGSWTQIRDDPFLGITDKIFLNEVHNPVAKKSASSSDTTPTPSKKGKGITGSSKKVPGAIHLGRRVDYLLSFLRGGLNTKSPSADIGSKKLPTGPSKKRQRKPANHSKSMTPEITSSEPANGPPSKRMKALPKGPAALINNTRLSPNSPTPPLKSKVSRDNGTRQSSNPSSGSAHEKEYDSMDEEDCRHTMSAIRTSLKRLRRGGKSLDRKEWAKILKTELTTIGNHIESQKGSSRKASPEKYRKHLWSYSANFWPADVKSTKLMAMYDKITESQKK

Sequence of Protein translocase subunit SecA (Escherichia coli (strain K12)) (P10408 whole entry): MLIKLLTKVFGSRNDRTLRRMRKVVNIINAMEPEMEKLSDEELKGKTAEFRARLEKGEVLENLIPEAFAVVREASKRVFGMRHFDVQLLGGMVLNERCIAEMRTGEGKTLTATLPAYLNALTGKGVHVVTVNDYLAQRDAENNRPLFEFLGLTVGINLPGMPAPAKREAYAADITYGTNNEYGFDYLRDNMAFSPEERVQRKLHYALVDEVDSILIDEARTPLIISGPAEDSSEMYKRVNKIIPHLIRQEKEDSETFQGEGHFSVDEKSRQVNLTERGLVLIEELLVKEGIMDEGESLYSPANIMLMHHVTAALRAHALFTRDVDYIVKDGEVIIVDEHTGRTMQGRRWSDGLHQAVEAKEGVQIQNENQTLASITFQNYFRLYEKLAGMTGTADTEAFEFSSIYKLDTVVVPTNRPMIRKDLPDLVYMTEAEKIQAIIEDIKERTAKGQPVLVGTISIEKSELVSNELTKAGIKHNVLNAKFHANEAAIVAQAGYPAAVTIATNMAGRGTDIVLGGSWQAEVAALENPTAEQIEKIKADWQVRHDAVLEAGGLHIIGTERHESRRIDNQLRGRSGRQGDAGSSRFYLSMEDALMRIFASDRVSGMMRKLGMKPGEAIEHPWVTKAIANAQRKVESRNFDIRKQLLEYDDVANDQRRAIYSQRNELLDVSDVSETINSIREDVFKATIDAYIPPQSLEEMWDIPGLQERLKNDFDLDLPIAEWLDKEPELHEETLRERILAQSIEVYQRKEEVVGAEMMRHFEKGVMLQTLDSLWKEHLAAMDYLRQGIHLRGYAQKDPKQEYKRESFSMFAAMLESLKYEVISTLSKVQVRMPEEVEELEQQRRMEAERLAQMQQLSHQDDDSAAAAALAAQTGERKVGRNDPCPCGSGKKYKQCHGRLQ
Sequence of Sialic acid-binding Ig-like lectin 9 (Homo sapiens) (Q9Y336 whole entry): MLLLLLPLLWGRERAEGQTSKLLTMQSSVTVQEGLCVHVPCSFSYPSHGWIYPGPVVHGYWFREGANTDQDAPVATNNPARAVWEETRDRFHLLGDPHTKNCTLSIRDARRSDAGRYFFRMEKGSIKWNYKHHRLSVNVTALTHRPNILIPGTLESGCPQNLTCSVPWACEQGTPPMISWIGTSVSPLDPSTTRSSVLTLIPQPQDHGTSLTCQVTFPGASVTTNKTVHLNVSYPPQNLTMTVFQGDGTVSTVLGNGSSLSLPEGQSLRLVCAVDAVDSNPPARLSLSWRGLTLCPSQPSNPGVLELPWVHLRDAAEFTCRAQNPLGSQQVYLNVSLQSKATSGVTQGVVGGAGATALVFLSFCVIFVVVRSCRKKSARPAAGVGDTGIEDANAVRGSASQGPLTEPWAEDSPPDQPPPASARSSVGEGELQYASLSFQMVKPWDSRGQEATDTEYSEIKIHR

SMILES	Percent Effect [1] [%]	Percent Effect [2] [%]	Percent Effect [3] [%]	Percent Effect (Trypanosoma cruzi) [%]	Percent Effect [4] [%]	Percent Effect [5] [%]	Percent Effect (Homo sapiens) [%]	Percent Effect [6] [%]	Percent Effect [7] [%]	Percent Effect [8] [%]
CCS(=O)(=O)CCN1CCC(N(C)Cc2noc(C(C)C)n2)C1 (stereo not given)	-8.69	13	9.47	-1.87	-0.205	10.3	10.2	4.9	11.8	-6.07
CCc1nc(C2CCCN2C(=O)c2nc(C)n3ccccc23)no1 (stereo not given)	-0.63	2.67	-0.749	-5.02	4.43	3.65	15	4.74	5.13	-15.8
O=C(NCC1CCSCC1)N(CCCO)C1CCc2ccccc21 (stereo not given)	-1.28	8	-4.32	-4.02	-3.1	9.92	11	-0.526	0	-14.3
CCOCC1CC2(CCN(Cc3ccccn3)CC2)CO1 (stereo not given)	-9.03	1.3	1.88	0.292	-2.83	11.7	-4.94	2.63	5.13	16.1
Cc1ccc(SCC2CNc3nc4ccccc4c(=O)n32)c(C)c1 (stereo not given)	0.606	22.1	23.4	0.375	5.94	12.4	29.8	6.76	-2.5	-2.7
CC(=O)NC1CCCN(C(=O)NCc2cccnc2-n2cccn2)C1 (stereo not given)	-4.23	10.7	-0.777	-6.22	6.21	11.4	14.4	5.79	7.69	-8.06
CN(C)C(=O)CCC(=O)NCc1cccnc1-n1cnc2ccccc21	-4.75	-2.7	-1.92	-1.46	-9.44	-1.03	-10.5	1.6	-2.44	0.948
c1ccc(OC2CCCC2)c(CNC2CCc3ncnn3C2)c1 (stereo not given)	-3.8	10.3	-13.9	5.35	2.87	20.7	3.46	6.22	18.1	-3.21
COC(=O)N1C[C@H]2CC[C@@H]1CN(Cc1cscn1)C2	-8.16	0	5.89	7.66	-1.05	9.93	28.6	5.85	14.6	-2.59
COCC(C)NC(=O)c1cc(Br)c2c(c1)OCCO2 (stereo not given)	-0.916	5.33	4.72	-4.82	8.43	8.74	10.6	-2.63	2.56	-7.03
O=C(NCCc1coc(-c2ccc(F)cc2)n1)NC1CCC(O)CC1 (stereo not given)	-5.41	21.3	5.86	5.82	-0.887	15.7	6.59	5.79	15.4	-15.6
